The values below come from ChEMBL document CHEMBL1961873, “Compounds: GSK PKIS; Assays: Nanosyn kinase panel” (2012).

Assay [1] addresses Serine/threonine-protein kinase pim-2 (Homo sapiens) (UniProt Q9P1W9). To be noted: at 1 µM.
Assay [2] has as its target Serine/threonine-protein kinase pim-3 (Homo sapiens) (UniProt Q86V86). Conditions: at 0.1 µM.
The target is the same in assay [3]. Conditions: at 1 µM.
Assay [4] concerns the target T1, MAP kinase-activated protein kinase 5 (Homo sapiens) (UniProt Q8IW41).
T1 sequence (whole entry): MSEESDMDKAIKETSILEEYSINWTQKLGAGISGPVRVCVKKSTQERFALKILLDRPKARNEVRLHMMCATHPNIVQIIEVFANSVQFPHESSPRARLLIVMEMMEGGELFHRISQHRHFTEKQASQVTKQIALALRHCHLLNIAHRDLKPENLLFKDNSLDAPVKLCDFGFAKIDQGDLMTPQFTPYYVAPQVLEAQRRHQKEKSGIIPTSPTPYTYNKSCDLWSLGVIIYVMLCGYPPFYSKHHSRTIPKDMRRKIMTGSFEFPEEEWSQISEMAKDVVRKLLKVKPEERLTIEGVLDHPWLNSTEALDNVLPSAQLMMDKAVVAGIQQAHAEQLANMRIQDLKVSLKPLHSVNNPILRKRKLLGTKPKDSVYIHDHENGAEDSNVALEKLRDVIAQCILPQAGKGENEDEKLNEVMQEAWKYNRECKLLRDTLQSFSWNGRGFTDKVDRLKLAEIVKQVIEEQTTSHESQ
To be noted: at 0.1 µM.

The target in assay [5] is T1, MAP kinase-activated protein kinase 5 (Homo sapiens). Conditions: at 1 µM.
For assay [6], the target named is Serine/threonine-protein kinase SIK1 (Homo sapiens) (UniProt P57059). To be noted: at 0.1 µM.
The target is the same in assay [7]. To be noted: at 1 µM.
Assay [8] addresses Serine/threonine-protein kinase SIK2 (Homo sapiens) (UniProt Q9H0K1). Conditions: at 0.1 µM.
For assay [9] the target is unchanged. Conditions: at 1 µM.
In assay [10] the target is T2, Serine/threonine-protein kinase TBK1 (Homo sapiens) (UniProt Q9UHD2).
T2 sequence (whole entry): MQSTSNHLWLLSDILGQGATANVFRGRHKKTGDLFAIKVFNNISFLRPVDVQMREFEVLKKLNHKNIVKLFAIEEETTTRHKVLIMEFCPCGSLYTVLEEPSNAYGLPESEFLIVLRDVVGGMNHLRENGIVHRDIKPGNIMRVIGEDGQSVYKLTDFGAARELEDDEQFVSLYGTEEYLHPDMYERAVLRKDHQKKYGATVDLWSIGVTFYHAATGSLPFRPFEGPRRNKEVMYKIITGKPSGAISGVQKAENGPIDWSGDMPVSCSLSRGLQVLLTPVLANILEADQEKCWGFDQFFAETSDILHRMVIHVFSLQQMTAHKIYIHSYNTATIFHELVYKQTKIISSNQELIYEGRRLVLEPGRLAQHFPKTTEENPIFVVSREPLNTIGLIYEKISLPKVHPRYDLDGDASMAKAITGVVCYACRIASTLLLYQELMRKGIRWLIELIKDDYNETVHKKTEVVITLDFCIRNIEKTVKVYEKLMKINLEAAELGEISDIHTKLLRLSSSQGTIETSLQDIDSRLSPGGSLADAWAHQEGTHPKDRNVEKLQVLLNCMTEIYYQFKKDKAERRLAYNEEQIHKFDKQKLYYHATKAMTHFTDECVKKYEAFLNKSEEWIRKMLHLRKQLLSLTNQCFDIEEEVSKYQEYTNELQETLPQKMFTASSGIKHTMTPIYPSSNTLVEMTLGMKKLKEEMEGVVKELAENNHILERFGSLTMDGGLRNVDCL
To be noted: at 0.1 µM.

Assay [11] concerns the target T2, Serine/threonine-protein kinase TBK1 (Homo sapiens). Conditions: at 1 µM.
Assay [12] addresses T3, Testis-specific serine/threonine-protein kinase 1 (Homo sapiens) (UniProt Q9BXA7).
T3 sequence (whole entry): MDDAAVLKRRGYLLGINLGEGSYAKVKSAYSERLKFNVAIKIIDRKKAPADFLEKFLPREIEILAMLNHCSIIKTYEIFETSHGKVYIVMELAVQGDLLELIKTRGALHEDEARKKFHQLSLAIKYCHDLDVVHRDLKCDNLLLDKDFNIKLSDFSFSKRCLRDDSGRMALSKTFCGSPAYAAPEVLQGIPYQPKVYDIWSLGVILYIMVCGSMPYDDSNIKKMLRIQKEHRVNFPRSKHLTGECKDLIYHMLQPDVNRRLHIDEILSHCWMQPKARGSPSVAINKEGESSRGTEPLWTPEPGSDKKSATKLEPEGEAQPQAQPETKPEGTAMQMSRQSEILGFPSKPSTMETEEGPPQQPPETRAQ
To be noted: at 0.1 µM.

In assay [13] the target is T3, Testis-specific serine/threonine-protein kinase 1 (Homo sapiens). Conditions: at 1 µM.
For assay [14], the target named is T4, Testis-specific serine/threonine-protein kinase 2 (Homo sapiens) (UniProt Q96PF2).
T4 sequence (whole entry): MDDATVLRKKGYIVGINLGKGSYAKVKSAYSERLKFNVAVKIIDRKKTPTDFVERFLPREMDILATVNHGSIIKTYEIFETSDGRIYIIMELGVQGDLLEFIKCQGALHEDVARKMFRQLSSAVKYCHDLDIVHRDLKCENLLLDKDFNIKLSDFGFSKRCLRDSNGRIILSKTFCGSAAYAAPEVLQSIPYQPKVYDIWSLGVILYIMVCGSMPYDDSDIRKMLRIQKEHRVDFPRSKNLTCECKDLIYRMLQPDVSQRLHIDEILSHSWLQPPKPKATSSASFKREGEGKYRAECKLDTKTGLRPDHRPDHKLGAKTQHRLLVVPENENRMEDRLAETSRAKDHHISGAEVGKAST
Conditions: at 0.1 µM.

Assay [15] addresses T4, Testis-specific serine/threonine-protein kinase 2 (Homo sapiens). Conditions: at 1 µM.
In assay [16] the target is Casein kinase I isoform alpha (Homo sapiens) (UniProt P48729). To be noted: at 0.1 µM.
The target is the same in assay [17]. To be noted: at 1 µM.
Assay [18] deals with Casein kinase I isoform gamma-1 (Homo sapiens) (UniProt Q9HCP0). To be noted: at 0.1 µM.
Assay [19] shares this target. Conditions: at 1 µM.
The target in assay [20] is Casein kinase I isoform gamma-2 (Homo sapiens) (UniProt P78368). Conditions: at 0.1 µM.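 Also: values are mean inhibition figures reported as part of the GSK PKIS dataset.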
Chain of Casein kinase I isoform gamma-2 (Homo sapiens) (P78368 whole entry, looked up, canonical isoform): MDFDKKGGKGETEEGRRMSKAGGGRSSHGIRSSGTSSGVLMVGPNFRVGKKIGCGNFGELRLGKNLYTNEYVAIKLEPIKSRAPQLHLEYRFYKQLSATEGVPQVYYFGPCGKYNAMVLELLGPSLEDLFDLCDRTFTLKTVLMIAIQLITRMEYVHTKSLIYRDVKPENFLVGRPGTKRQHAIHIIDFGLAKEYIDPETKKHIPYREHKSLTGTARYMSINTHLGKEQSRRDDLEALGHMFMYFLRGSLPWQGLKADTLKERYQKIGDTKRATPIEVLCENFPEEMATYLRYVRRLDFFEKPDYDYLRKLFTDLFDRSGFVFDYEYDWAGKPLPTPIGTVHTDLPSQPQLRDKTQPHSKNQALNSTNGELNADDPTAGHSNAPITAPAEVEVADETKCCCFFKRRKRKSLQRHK

Chain of Serine/threonine-protein kinase SIK2 (Homo sapiens) (Q9H0K1 whole entry, looked up): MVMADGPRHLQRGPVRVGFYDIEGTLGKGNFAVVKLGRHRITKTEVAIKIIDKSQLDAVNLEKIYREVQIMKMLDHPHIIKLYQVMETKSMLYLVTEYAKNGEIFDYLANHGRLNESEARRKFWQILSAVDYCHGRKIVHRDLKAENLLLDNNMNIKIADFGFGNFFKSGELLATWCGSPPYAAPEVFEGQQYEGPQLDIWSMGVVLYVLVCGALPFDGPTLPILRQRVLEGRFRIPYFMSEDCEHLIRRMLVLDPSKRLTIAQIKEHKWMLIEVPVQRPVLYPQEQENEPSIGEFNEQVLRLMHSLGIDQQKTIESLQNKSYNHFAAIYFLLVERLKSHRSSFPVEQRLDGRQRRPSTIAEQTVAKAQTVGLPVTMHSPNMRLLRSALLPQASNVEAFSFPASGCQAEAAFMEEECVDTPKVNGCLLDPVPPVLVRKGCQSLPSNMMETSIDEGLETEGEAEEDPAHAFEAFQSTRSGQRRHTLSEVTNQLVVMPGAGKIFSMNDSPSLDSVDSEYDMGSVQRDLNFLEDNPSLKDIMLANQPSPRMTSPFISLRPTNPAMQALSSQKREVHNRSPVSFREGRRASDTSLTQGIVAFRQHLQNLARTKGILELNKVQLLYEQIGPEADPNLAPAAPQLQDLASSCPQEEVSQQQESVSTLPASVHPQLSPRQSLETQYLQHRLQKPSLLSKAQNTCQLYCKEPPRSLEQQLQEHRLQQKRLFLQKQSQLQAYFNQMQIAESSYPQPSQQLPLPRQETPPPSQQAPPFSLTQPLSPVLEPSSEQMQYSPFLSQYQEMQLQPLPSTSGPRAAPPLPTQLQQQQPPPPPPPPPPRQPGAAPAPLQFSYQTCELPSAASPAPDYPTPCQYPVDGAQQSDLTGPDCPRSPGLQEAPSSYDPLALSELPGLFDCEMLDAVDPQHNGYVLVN
Chain of Casein kinase I isoform gamma-1 (Homo sapiens) (Q9HCP0 whole entry, looked up, canonical isoform): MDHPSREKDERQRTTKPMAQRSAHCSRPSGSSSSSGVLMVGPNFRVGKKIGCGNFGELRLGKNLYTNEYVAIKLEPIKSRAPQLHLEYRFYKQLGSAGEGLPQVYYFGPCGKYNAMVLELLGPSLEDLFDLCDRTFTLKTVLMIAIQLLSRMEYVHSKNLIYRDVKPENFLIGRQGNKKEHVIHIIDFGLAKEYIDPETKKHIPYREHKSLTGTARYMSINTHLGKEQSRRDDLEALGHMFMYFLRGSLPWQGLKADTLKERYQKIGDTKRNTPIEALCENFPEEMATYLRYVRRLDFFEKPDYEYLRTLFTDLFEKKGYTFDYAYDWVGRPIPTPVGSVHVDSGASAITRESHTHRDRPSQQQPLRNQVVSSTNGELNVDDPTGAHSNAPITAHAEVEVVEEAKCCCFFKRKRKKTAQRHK
Chain of Casein kinase I isoform alpha (Homo sapiens) (P48729 2-337 limits assumed): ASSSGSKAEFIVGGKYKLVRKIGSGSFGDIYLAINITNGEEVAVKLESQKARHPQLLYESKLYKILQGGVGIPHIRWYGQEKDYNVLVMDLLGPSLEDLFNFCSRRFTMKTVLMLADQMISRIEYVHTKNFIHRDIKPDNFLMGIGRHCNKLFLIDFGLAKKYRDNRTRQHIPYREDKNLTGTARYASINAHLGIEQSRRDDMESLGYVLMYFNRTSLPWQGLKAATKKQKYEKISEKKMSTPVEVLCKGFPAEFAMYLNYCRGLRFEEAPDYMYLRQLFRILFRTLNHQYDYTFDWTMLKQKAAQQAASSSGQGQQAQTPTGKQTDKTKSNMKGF
Chain of Serine/threonine-protein kinase pim-2 (Homo sapiens) (Q9P1W9 whole entry, looked up): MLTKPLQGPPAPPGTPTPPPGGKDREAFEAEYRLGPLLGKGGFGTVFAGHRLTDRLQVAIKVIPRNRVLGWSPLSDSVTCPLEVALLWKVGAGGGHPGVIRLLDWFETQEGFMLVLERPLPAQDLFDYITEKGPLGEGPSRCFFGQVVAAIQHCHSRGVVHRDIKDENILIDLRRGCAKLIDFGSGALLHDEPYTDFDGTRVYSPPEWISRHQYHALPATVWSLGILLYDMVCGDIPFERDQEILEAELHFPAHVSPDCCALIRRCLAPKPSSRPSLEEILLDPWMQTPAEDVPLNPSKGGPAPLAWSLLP
Chain of Serine/threonine-protein kinase SIK1 (Homo sapiens) (P57059 whole entry): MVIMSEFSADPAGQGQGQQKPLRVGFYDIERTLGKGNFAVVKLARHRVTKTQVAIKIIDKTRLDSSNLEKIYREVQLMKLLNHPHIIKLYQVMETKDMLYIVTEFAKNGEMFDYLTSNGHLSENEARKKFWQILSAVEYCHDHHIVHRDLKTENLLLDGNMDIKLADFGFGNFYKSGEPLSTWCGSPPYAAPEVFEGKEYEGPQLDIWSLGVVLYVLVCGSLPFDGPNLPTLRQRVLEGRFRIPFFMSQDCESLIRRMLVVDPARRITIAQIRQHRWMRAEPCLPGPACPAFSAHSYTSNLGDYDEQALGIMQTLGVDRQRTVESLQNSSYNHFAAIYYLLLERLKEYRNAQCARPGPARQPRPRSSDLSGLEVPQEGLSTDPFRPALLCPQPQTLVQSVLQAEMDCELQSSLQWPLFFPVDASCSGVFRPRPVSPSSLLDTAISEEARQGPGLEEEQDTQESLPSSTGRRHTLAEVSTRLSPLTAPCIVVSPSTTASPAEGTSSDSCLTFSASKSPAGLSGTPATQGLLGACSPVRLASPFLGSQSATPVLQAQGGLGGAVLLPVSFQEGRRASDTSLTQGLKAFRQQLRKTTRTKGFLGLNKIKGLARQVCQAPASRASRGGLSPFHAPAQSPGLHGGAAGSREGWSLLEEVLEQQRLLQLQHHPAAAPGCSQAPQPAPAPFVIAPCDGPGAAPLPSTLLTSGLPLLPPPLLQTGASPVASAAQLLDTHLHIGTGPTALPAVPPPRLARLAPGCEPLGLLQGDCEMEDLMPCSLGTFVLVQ

`CCOc1ccc2c(-c3ccnc(Nc4cccc(C(F)(F)F)c4)n3)cnn2n1`: the inhibition is -0.33% in [1]; -1.1% in assay [2]; -1.96% in assay [3]; 0.3% in assay [4]; -0.41% in [5]; 2.46% in assay [6]. Also, the inhibition in assay [7] was 3.82%; in assay [8], 2.86%; in assay [9], 3.43%; in [10], 2.13%; in [11], 13.1%; in [12] it was 2.69%. Besides, the inhibition worked out at 3.46% in assay [13]; 0.15% in assay [14]; 0.22% in assay [15]; 0.42% in assay [16]; 0.35% in [17]; 2.16% in [18]. Besides, the inhibition in [19] came to 3.1%; in [20], 2.06%.

Take `CC1=C(C(=O)Nc2cc(Cl)c3[nH]ncc3c2)C(c2ccc(C(F)(F)F)cc2)CC(=O)N1` (stereo not given): the inhibition is -0.24% in assay [1]; -0.23% in assay [2]; -0.25% in assay [3]; 1.37% in assay [4]; 2.73% in [5]; 4.89% in [6]. Moreover, the inhibition in [7] worked out at 8.58%; in assay [8], 4.56%; in [9], 11.8%; in assay [10], 2.77%; in assay [11], 3.48%; in [12] it was 3.52%. For the same compound, the inhibition in [13] was 3.9%; in assay [14], 2.37%; in assay [15], 1.37%; in assay [16], 1.86%; in assay [17], 2.49%; in [18] it was 2.91%. Moreover, the inhibition was found to be 3.25% in assay [19] and 2.31% in [20].

Consider `CCn1c(-c2nonc2N)nc2c(C#CC(C)(C)O)ncc(OC3CCNCC3)c21`, for which the inhibition in assay [1] worked out at 11.7%; in assay [2], 2.64%; in [3], 23.8%; in [4] it was 0.79%; in assay [5], 1.22%; in assay [6], 3.53%. The inhibition in assay [7] was determined as 10.6%; in [8] it was 3.69%; in assay [9], 14.8%; in assay [10] it was 12.2%; in assay [11], 45.9%; in assay [12] it was 20.7%. The inhibition worked out at 71.4% in assay [13]; 0.88% in assay [14]; 2.99% in [15]; 2.3% in [16]; 8.85% in assay [17]; 2.94% in assay [18]. Further, the results for the inhibition in [19] and in assay [20] were 4.65% and 2.46%, respectively.

For the compound `COC(=O)Nc1nc2ccc(Oc3ccc(NC(=O)Nc4cccc(Cl)c4)cc3)cc2[nH]1`, the inhibition is -1.04% in assay [1]; -0.85% in assay [2]; -1.87% in assay [3]; 0.18% in assay [4]; -0.5% in assay [5]; 1.1% in assay [6]. Also, the inhibition in assay [7] is 4.14%; in assay [8] it was 0.4%; in assay [9] it was 1.86%; in [10], 1.34%; in assay [11], -2.2%; in [12], 2.29%. For the same compound, the inhibition in assay [13] is 0.67%; in assay [14], -0.06%; in assay [15], -0.21%; in [16], 0.11%; in assay [17], 0.94%; in assay [18], 0.68%. Moreover, the inhibition was determined as 1.34% in assay [19] and 0.75% in assay [20].

As for `CS(=O)(=O)CCNCc1coc(-c2ccc3ncnc(Nc4ccc(OCc5ccccc5)cc4)c3c2)c1`, the inhibition in assay [1] was 0.48%; in [2] it was 1.2%; in assay [3] it was 3.43%; in [4] it was 1.41%; in [5], 1.21%; in assay [6], 1.7%. The inhibition in assay [7] is 8.27%; in [8], -0.18%; in assay [9], 5.7%; in assay [10] it was 2.64%; in [11], 2.44%; in [12], 1.84%. The inhibition in [13] was 3.84%; in [14], 2.99%; in assay [15], 2.93%; in assay [16], 1.56%; in assay [17], 4.42%; in assay [18] it was 1.97%. Also, the inhibition in assay [19] worked out at 2.4%; in [20], 1.63%.

In the case of `CCCN1CCC(c2ccc(Nc3nc(Nc4cc(F)ccc4C(N)=O)c4cc[nH]c4n3)c(OC)c2)CC1`, the inhibition in [1] is 13.3%; in assay [2], 8.07%; in assay [3] it was 49.4%; in [4], 6.44%; in assay [5] it was 40.9%; in assay [6], 10.1%. Moreover, the inhibition came out at 14.7% in assay [7]; 10.9% in [8]; 11.7% in [9]; 0.75% in assay [10]; 10.2% in assay [11]; 82.4% in assay [12]. In addition, the inhibition in assay [13] stood at 94.8%; in assay [14], 63.3%; in [15] it was 91.1%; in assay [16], 31.9%; in assay [17], 67.5%; in assay [18] it was 23.7%. The inhibition worked out at 72.1% in assay [19] and 20.9% in assay [20].

For `COC(=O)c1sc(-n2cnc3cc(OC)c(OC)cc32)cc1OCc1ccccc1C(F)(F)F`, the inhibition is -0.34% in [1]; -1.72% in assay [2]; -2.84% in assay [3]; 2.02% in assay [4]; -0.15% in assay [5]; 6.13% in assay [6]. Besides, the inhibition was 24.6% in assay [7]; 5.85% in assay [8]; 15.2% in [9]; 3.44% in assay [10]; 28.6% in assay [11]; 3.74% in [12]. The inhibition was 4.56% in [13]; 2.04% in assay [14]; 1.18% in [15]; -3.52% in assay [16]; 1.68% in assay [17]; 4.13% in assay [18]. In addition, the inhibition in [19] came out at 4.8%; in assay [20], 2.8%.

The term inhibition denotes the change of the read-out against control, counted positive when it falls.
